Dicer inh = inhibitors of human Dicer processing of pre-microRNA | 6% of 47,000 active | Q9UPY3 | cat-ELCCA pre-miR-21 Dicer processing, chemiluminescence; active compounds read high | z-score at 25 µM; in the data active means z-score above about 3, passing the limit was not always enough;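 further: plate controls were vehicle for no effect and no enzyme for full effect; higher signal means more uncleaved substrate so more Dicer inhibition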
* = called active by the depositor. The entries come from a sample that favours hits as a whole.

SMILES	Dicer inh
COCCCNC1=C(C#N)C(=O)NC(C2CC=CCC2)S1 (stereo not drawn)	2.3
Cc1ccc2c(c1)CCCN2C(=O)c1c(-c2c(Cl)cccc2Cl)noc1C	-3.3
CC(C)(C)c1ccc(C(=O)O/N=C(\N)CS(=O)(=O)C(C)(C)C)cc1	-0.97
COc1ccc(N2C(=O)C3ON(c4ccccc4)C(c4ccco4)C3C2=O)cc1 (stereo not drawn)	0.58
Oc1ccccc1CNc1nc2c(s1)CCc1ccccc1-2	4.3*
CNS(=O)(=O)c1ccc(OC)c(-c2nnc3c4ccccc4c(C)nn23)c1	-0.01
CCOC(=O)NC(Nc1ccccc1C)(C(=O)OCC)C(F)(F)F (stereo not drawn)	-1.2
CN1C2CCC1CC(NC(=O)Nc1ccc(F)cc1F)C2 (stereo not drawn)	-0.02
CC(C(=O)NNC(=S)NCC1CC1)n1nnc(N2CCOCC2)n1 (stereo not drawn)	3.9*
S=C(NN=C1CCCCCC1)Nc1ccccc1	2.6
Cc1ccc(-c2cnc(NCc3ccccc3Cl)n2C)cc1	2.2
COc1ccc2nc(SCC(=O)OC3CC4CCC3(C)C4(C)C)[nH]c2c1 (stereo not drawn)	-1.2
C=CCNC(=O)CSc1ncc2c(n1)-c1c(csc1SC)CC2	-0.01
Cc1cccc(NC(c2ccccc2F)c2ccc3cccnc3c2O)n1 (stereo not drawn)	0.26
CCOc1cccc(C2Nc3ccc(C)cc3-c3cc(C)nn32)c1O (stereo not drawn)	1.5
Cc1ccc2nc3c(nc2c1C)C(O)=C3O	4.2*
COc1cccc(C2Oc3ccccc3C3CC(c4ccccc4O)=NN32)c1 (stereo not drawn)	3.8
Cc1ccc(C2/C(=C(\O)c3ccc(Br)cc3)C(=O)C(=O)N2CCCn2ccnc2)cc1 (stereo not drawn)	0.52
CCc1ccccc1Cn1c(=O)oc2cccnc21	2.3
Cc1nnc(Nc2cccc(F)c2)s1	-0.38
Cc1ccc(S(=O)(=O)N2CCN(S(=O)(=O)c3ccccc3)C2c2ccc(N(C)C)cc2)cc1 (stereo not drawn)	2.1
CCOC(=O)Cc1c(C)[nH]c(=O)[nH]c1=O	-1.2
O=C(ON/C=N/c1ncc(-c2ccc(Br)s2)s1)c1ccc([N+](=O)[O-])cc1	0.29
CC1=C(Cl)C(=O)OC1(C)CN(C)C (stereo not drawn)	-0.95
Cc1ccc(NC(=O)NN2CC(=O)N(c3ccccc3F)CC2=O)cc1	4.8*
SMILES	Dicer inh
NC(=S)N/N=C1\CCCc2ccccc21	0.16
COC(=O)C1=C(C)NC2=C(C(=O)CCC2)C1c1ccc(Cl)cc1 (stereo not drawn)	0.75
COC(=O)c1ccc(C2c3c(oc4ccccc4c3=O)C(=O)N2c2nnc(C)s2)cc1 (stereo not drawn)	1.1
COc1c(Cl)cc(Cl)c(OC)c1C(=O)NC(=O)Nc1c(Cl)cc(Cl)cc1Cl	3.2*
Cc1ccccc1C(=O)NNc1ccc(-c2csnn2)cc1	-1.4
CCOC(=O)C(CC)Oc1ccc2c(=O)c(Oc3ccccc3Br)coc2c1 (stereo not drawn)	0.62
Cc1c(Cc2ccccc2)c(-n2ccnc2C)n2c(nc3ccccc32)c1C#N	2.2
Cc1nc(C)c(C(=O)NNC(=O)c2ccc(C(F)(F)F)cc2)s1	-0.39
COc1cc2c(cc1OC)C(=O)N(Cc1cccc(Cl)c1)CC2	-2.4
CCn1c(N)c(C(=O)NC2CCCCC2)sc1=S	-1.4
CCc1ccc2nc(Nc3nc(CSc4nnc(C)s4)cc(=O)[nH]3)nc(C)c2c1	3.1*
COC(=O)Nc1ccc(S(=O)(=O)N2CCN(C)CC2)cc1	0.45
CCCCOC(=O)C(C)Oc1ccc2c(=O)c(Oc3ccccc3Br)coc2c1 (stereo not drawn)	-0.22
Cc1ccc(-c2nc3c4cnn(-c5ccccc5)c4ncn3n2)cc1	0.59
CC1=C(C(=O)Nc2cc(C)ccn2)C(c2ccc(F)cc2)C2=C(CC(C)(C)CC2=O)N1 (stereo not drawn)	1.8
CSC(=NC#N)N1CCN(c2ccc(C(F)(F)F)cc2[N+](=O)[O-])CC1	-0.74
Nc1nc2sc3c(c2cc1C(=O)N1CCOCC1)CCCC3	1.5
Cc1ccccc1-c1nnc2c3ccccc3c(C)nn12	5*
O=[N+]([O-])c1cc(C(F)(F)F)ccc1N/N=C1\CCSc2ccc(F)cc21	-1.2
CC1CCc2c(sc3ncn(CC(=O)O)c(=O)c23)C1 (stereo not drawn)	2.9
COc1ccc2[nH]c(C)c(CN3CCCC3)c(=O)c2c1	0.96
O=C(NC1CCSC1=O)c1cccc(C(=O)NC2CCSC2=O)c1 (stereo not drawn)	3*
C=CCOc1ccc(C2c3c(oc4ccccc4c3=O)C(=O)N2c2ccccn2)cc1OCC (stereo not drawn)	2
O=S(=O)(c1cc(Br)c(Br)s1)N1CCCC1	3.1*
C=CCNC(=S)N1N=C2c3ccccc3CCC2C1c1ccccc1Cl (stereo not drawn)	-1.8
SMILES	Dicer inh
CC(=O)c1ccc(NC(=O)CSCC(=O)O)cc1	4.3*
O=c1[nH]cnc2c1cnn2-c1ccccc1	3.6*
COc1ccc(NC2=NC(C)(CO)CS2)cc1 (stereo not drawn)	0.62
O=C1C2ON(c3ccccc3)C(c3cccnc3)C2C(=O)N1c1ccc(F)cc1 (stereo not drawn)	0.56
COc1ccc(C2NC(=O)NC2=O)cc1 (stereo not drawn)	1.1
Clc1ccc(-c2nc(-c3ccncc3)no2)cc1	1.7
O=C(Nc1nc(-c2ccccc2)cs1)c1cc(-c2ccc(Cl)cc2)oc1C(F)(F)F	0.7
CCSCCOC(=O)C1=C(C)NC2=C(C(=O)CCC2)C1c1ccc(Cl)cc1 (stereo not drawn)	4.2*
COc1ccc(C2=NN3C(C2)c2cc(Cl)ccc2OC3c2cccnc2)cc1 (stereo not drawn)	2.7
CCCc1nnc(NC(CC)OC(=O)c2cc(C)nc3ccccc23)s1 (stereo not drawn)	3.1*
COC(=O)c1sc(S(C)(=O)=O)c2c1CC(C)(C)CC2=O	0.54
CC1(C)C2CC[C@@](C)(C2)C1NS(=O)(=O)c1ccc(-c2cc(C(F)(F)F)on2)s1 (stereo partly drawn)	-2.2
COC(=O)N(C)CCCC1(C)C(=O)N(C)c2ccc(O)cc21 (stereo not drawn)	-0.27
COc1cccc2c1C(=O)c1c(O)c3c(c(O)c1C2=O)C[C@@](O)(C(C)=O)C[C@@H]3O[C@H]1C[C@H](N)[C@H](O)[C@H](C)O1	-0.7
Cc1cc(Cc2ccc(C(F)(F)F)cc2)c(=O)[nH]n1	3.1*
Cc1ccc2nc(S/C=C/C(=O)c3cccc(Br)c3)[nH]c2c1	3.5*
O=C(/C=C/c1ccccc1)Nc1ccc(Oc2ccccc2F)nc1	-1.1
Cc1cccc(N=C(NO)c2ccccc2)c1	-3.8
Cc1c(N(C)CS(=O)(=O)O)c(=O)n(-c2ccccc2)n1C	0.26
N#Cc1nc(-c2ccc(F)cc2)oc1N1CCN(Cc2ccccc2)CC1	-0.68
CCOC(=O)c1sc(N2C(=O)C(=O)/C(=C(/O)c3ccc(F)cc3)C2c2ccc(C)cc2)nc1C (stereo not drawn)	0.4
COc1ccc(OC)c(S(=O)(=O)N2CCC(C)CC2)c1	0.36
O=c1[nH]nc(/C=C/c2ccc(F)cc2)o1	0.67
O=C(CN1CCCCC1)N1c2ccccc2CCc2ccccc21	1.3
O=C1C2C3c4ccccc4C(CO)(c4ccccc43)C2C(=O)N1c1ccccc1Cl (stereo not drawn)	0.88
Cn1c2c(c(=O)n3ncnc13)CCCC2	0.5
CCC(C)NC(=O)CN1C(=O)c2cccc3cccc1c23 (stereo not drawn)	0.41
CCCn1c(C)cc(C)c(C#N)c1=O	0.64
COc1ccc(C(Nc2cc(C)ccn2)c2ccc3cccnc3c2O)cc1OC (stereo not drawn)	11*
CC1(C)Cc2c(C#N)c(SCc3ccccc3)nc(N3CCOCC3)c2CO1	-1.2
